# Results: PubChem BioAssay
# Columns and labels:
# [1] = tested on: Human papillomavirus type 1a protein E7 (residues 44-93); experiment: small molecules binding HPV E7 44-93 – biochemical, small-molecule microarray, residues 44-93, 635 nm fluorescence, primary screen (AID 1108); conditions: fluorescence 635 nm, higher = more signal;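 note: E7 fragment applied at 1 µg/mL in TBST for 1 h at 4 C; score combines spot fluorescence with its signal to noise ratio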
# [2] = hepatitis C replication reporter changes, two-sided – Huh7 cells, luciferase reporter, HCV replication inhibitor project, primary screen (AID 1109); conditions: Huh7 HCV replicon luciferase reporter, 48 h; higher = more signal;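 note: huh7 hepatoma cells harbouring a luciferase neomycin HCV replicon reporter; luciferase luminescence as measure of HCV replicon replication; test concentration not given here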
# [3] = molecular target: Left-right determination factor 2 (Homo sapiens) (UniProt O00292); experiment: small molecules binding LEFTY2 protein – biochemical, small-molecule microarray, 635 nm fluorescence scan, primary screen (AID 1110); conditions: higher = more signal
# [4] = molecular target: Calmodulin-1 (Homo sapiens) (UniProt P0DP23); experiment: small molecules binding calmodulin-1 with EGTA – biochemical, small-molecule microarray, Cy5-labelled CALM1, profiling panel (AID 1111); conditions: Cy5-CALM1 binding fluorescence, higher = more signal;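 note: labelled calmodulin applied in Tris saline Tween buffer holding calcium plus EGTA and DTT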
# [5] = molecular target: Calmodulin-1 (Homo sapiens) (UniProt P0DP23); experiment: small molecules binding Ca-loaded calmodulin-1 – biochemical, small-molecule microarray, Cy5-labelled CALM1, plus calcium, artefact control for SMM control-protein annotation, profiling panel (AID 1112); conditions: Cy5-CALM1 binding fluorescence, higher = more signal;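 note: score merges spot fluorescence with signal to noise from triplicate slides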
# [6] = probe aWnt5a binding to arrayed compounds – biochemical, biotinylated probe, 635/667 nm fluorescence, primary screen (AID 1113); conditions: small-molecule microarray, higher = more signal;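 note: score merges 667 nm fluorescence intensity with signal-to-noise per printed feature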
# [7] = probe aShh binding to arrayed compounds – biochemical, biotinylated probe, 635/667 nm fluorescence, primary screen (AID 1114); conditions: small-molecule microarray, higher = more signal;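 note: probe is biotin-labelled aShh protein from a stem cell growth factor screen; measures binding of labelled protein to compounds printed on the slide; score merges feature fluorescence at 667 nm with signal-to-noise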
# [8] = probe aNog binding to arrayed compounds – biochemical, biotinylated probe, 635/667 nm fluorescence, primary screen (AID 1115); conditions: small-molecule microarray, higher = more signal;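 note: probe is biotinylated aNog protein used at 0.15 µg/mL for 1 h at 4 C; z-score combines 667 nm fluorescence of each spot with its signal to noise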
# [9] = molecular target: Torsin-1A-interacting protein 1 (Homo sapiens) (UniProt Q5JTV8); experiment: compound microarray binding of lysate hLAP1 – cell lysate, small-molecule microarray, COS7 lysate, 635/667 nm fluorescence, primary screen (AID 1116); conditions: 635 nm fluorescence, higher = more signal
# [10] = molecular target: Alpha-bungarotoxin (Bungarus multicinctus) (UniProt P60615); experiment: compounds binding labelled alpha-BTX control protein – biochemical, small-molecule microarray, Alexa647 label, 635/667 nm fluorescence, artefact control for SMM control protein annotation, profiling panel (AID 1117); conditions: alpha-BTX-A647 binding fluorescence, higher = more signal
# Sequence of Alpha-bungarotoxin (Bungarus multicinctus) (P60615 whole entry, looked up): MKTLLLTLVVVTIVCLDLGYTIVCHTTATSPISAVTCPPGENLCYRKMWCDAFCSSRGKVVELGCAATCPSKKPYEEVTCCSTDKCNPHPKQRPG
# Sequence of Left-right determination factor 2 (Homo sapiens) (O00292 whole entry, looked up): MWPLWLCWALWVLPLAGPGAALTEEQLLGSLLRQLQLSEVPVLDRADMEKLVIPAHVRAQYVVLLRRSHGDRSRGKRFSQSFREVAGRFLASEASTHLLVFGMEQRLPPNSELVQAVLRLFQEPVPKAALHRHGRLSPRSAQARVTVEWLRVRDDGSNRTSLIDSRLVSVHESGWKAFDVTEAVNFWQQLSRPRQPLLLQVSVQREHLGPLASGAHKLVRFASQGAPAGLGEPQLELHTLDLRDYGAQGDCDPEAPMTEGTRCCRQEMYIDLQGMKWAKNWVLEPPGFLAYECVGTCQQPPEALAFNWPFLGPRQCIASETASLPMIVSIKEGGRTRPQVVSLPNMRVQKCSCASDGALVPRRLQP
# Sequence of Torsin-1A-interacting protein 1 (Homo sapiens) (Q5JTV8 whole entry, looked up): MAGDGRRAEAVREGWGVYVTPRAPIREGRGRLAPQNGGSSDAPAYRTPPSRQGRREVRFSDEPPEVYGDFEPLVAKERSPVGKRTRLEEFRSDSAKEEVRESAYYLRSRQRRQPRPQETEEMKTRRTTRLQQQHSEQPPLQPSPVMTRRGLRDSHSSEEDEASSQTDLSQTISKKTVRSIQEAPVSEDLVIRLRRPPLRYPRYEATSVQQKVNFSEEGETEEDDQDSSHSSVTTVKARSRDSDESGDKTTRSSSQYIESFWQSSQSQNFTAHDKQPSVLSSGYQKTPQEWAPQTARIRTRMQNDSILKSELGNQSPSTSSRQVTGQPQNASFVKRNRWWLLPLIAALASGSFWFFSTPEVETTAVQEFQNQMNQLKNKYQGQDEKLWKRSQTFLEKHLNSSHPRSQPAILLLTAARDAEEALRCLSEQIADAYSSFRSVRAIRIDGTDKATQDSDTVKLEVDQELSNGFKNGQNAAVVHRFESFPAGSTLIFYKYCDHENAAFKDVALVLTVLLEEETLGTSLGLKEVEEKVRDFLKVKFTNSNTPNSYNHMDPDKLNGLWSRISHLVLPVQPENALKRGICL
Compound,composite z-score [1],z-score [2],composite z-score [3],composite z-score [4],composite z-score [5],composite z-score [6],composite z-score [7],composite z-score [8],composite z-score [9],composite z-score [10]
C#CCOc1ccc(C[C@@H](C(=O)OC)N(CC#C)[C@@H](/C=C/C2CC2)[C@H](O)Cc2ccccc2)cc1,-0.802,-2.06,-0.336,-1.1,-1.69,-0.2,-0.221,-0.337,0.255,-0.335
O=C(CS)NCCCCCNC(=O)[C@@H]1C[C@@H]2C(=O)NCC(=O)N2[C@@H]1c1cccc(OCCO)c1,0.275,-0.125,0.387,0.129,-0.193,-0.16,-0.197,-0.137,0.635,-0.315
CCCC1(C(=O)OC)C=C2C(=C(c3ccccc3)C(=O)C2C)CN1 (stereo not given),-0.719,-1.85,0.0193,0.155,-0.253,-0.0203,0.108,1.75,1.05,0.287
COC(=O)[C@H](Cc1ccccc1)N[C@H](/C=C/C1CC1)[C@@H](O)Cc1ccccc1,-0.636,-1.02,-0.276,-0.595,-1.08,-0.237,0.14,-0.34,0.627,-0.696
Cc1ccc(S[C@]2(C(=O)O)CC(=O)N(Cc3ccccc3C(F)(F)F)[C@@H]2c2ccc(CO)cc2I)cc1,0.4,-1.26,-1.66,-0.633,-0.711,-0.12,-0.315,-0.322,-0.327,-0.247
COCCOC(=O)N1C(=O)[C@@]2(c3ccccc31)[C@H](c1ccc(OCCO)cc1)N1[C@H](c3ccccc3)[C@H](c3ccccc3)OC(=O)[C@H]1[C@@H]2C(=O)N1CCc2cc(OC)c(OC)cc2C1,1.16,-2.15,1.03,1.2,0.0721,-0.001,0.0141,0.603,0.977,2.23
NC(=O)[C@@H]1[C@H]2C(=O)O[C@H](c3ccccc3)[C@H](c3ccccc3)N2[C@H](c2ccc(OCCO)cc2)[C@@]12C(=O)Nc1ccc(C#CC3=CCCCC3)cc12,1.36,-3.2,0.759,0.658,-0.223,0.0182,0.031,0.0415,1.06,0.711
Cc1ccc(S[C@]2(C(=O)O)CC(=O)N(C(C)C)[C@@H]2c2ccc(CO)cc2)cc1,0.253,-0.625,-0.193,-0.0058,-0.529,-0.12,0.216,-0.294,1.42,0.644
C#CCN1[C@@H](Cc2ccc(O)cc2)C(=O)O[C@H](Cc2ccccc2)[C@@H]1/C=C/C1CC1,-0.513,-3.22,0.207,-0.458,-0.587,-0.18,0.163,-0.113,-0.188,0.0577
C=C(CCCC)/C(=C/C[C@@H](OC(C)=O)c1cccc(OCCO)c1)c1cnc2ccccc2c1,0.571,-1.32,0.257,-0.18,-0.387,-0.124,-0.0709,0.123,0.314,1.07
C=C(/C(=C/C[C@H](OC(=O)c1ccncc1)c1ccc(OCCO)cc1)c1cc(C(=O)OC)ccc1OC)C(C)C,1.08,-0.939,0.17,0.959,-0.218,-0.128,0.111,0.108,0.296,1.72
O=C1NC(=O)C2C1C=CC(C(O)c1ccc(-c3ccccc3)s1)N2Nc1ccc(Cl)cc1Cl (stereo not given),1.29,1.7,-0.114,1.65,1.03,0.1,0.213,-0.358,0.712,1.06
